# In the supplement of paper PMC8728848:
# About 410 targets per protein were measured; listed, in parts, are those with the strongest signals and a random draw of the rest.
# Key:
# Experiment in all cases: glycan array binding signal (z-score within array); higher = stronger binding
# Settings in all cases: glycan notation: IUPAC condensed, linker removed
# [1] = target: Fuc(a1-2)Gal(b1-3)GalNAc(a1-3)[Fuc(a1-2)]Gal(b1-4)GlcNAc
# In short: (§1)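 Glycan array data were curated from 3228 arrays in the Consortium for Functional Glycomics database and kept only where the protein sequence was available. Glycan names were converted to IUPAC-condensed notation, and columns mapping to the same glycan were averaged. The binding signal is a within-array Z-score, averaged across arrays of the same protein sequence at different concentrations or buffers and across linkers. Negative Z-scores can be read as non-binding.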
# [2] = target: Fuc(a1-2)Gal(b1-3)GlcNAc(b1-3)Gal(b1-4)Glc
# In short: as §1
# [3] = target: Fuc(a1-2)Gal(b1-3)[Fuc(a1-4)]GlcNAc(b1-3)[Gal(b1-4)GlcNAc(b1-6)]Gal(b1-4)Glc
# In short: as §1
# [4] = target: Fuc(a1-2)[Gal(a1-3)]Gal(b1-3)GlcNAc(b1-2)Man(a1-3)[Fuc(a1-2)[Gal(a1-3)]Gal(b1-3)GlcNAc(b1-2)Man(a1-6)]Man(b1-4)GlcNAc(b1-4)GlcNAc
# In short: as §1
# [5] = target: Fuc(a1-2)[Gal(a1-3)]Gal(b1-3)GlcNAc(b1-2)Man(a1-3)[Fuc(a1-2)[Gal(a1-3)]Gal(b1-3)GlcNAc(b1-2)Man(a1-6)]Man(b1-4)GlcNAc(b1-4)[Fuc(a1-6)]GlcNAc
# In short: as §1
# [6] = target: Fuc(a1-2)[Gal(a1-3)]Gal(b1-3)GlcNAc(b1-3)GalNAc
# In short: as §1
# [7] = target: Fuc(a1-2)[Gal(a1-3)]Gal(b1-4)GlcNAc(b1-2)Man
# In short: as §1
# [8] = target: Fuc(a1-2)[Gal(a1-3)]Gal(b1-4)GlcNAc(b1-2)Man(a1-3)[Fuc(a1-2)[Gal(a1-3)]Gal(b1-4)GlcNAc(b1-2)Man(a1-6)]Man(b1-4)GlcNAc(b1-4)GlcNAc
# In short: as §1
# [9] = target: Fuc(a1-2)[Gal(a1-4)]Gal(b1-4)GlcNAc
# In short: as §1
# [10] = target: Fuc(a1-2)[GalNAc(a1-3)]Gal(b1-3)GlcNAc(b1-2)Man(a1-3)[Fuc(a1-2)[GalNAc(a1-3)]Gal(b1-3)GlcNAc(b1-2)Man(a1-6)]Man(b1-4)GlcNAc(b1-4)GlcNAc
# In short: as §1
# [11] = target: Fuc(a1-2)[GalNAc(a1-3)]Gal(b1-3)GlcNAc(b1-3)GalNAc
# In short: as §1
# [12] = target: Fuc(a1-2)[GalNAc(a1-3)]Gal(b1-4)GlcNAc(b1-2)Man(a1-3)[Fuc(a1-2)[GalNAc(a1-3)]Gal(b1-4)GlcNAc(b1-2)Man(a1-6)]Man(b1-4)GlcNAc(b1-4)[Fuc(a1-6)]GlcNAc
# In short: as §1
# [13] = target: Fuc(a1-2)[GalNAc(a1-3)]Gal(b1-4)GlcNAc(b1-3)GalNAc
# In short: as §1
# [14] = target: Fuc(a1-2)[GalNAc(b1-3)]Gal
# In short: as §1
# [15] = target: Fuc(a1-3)[Gal(b1-4)]GlcNAc(b1-4)Gal(b1-4)[Fuc(a1-3)]GlcNAc(b1-4)Gal(b1-4)[Fuc(a1-3)]GlcNAc
# In short: as §1
# [16] = target: Fuc(a1-3)[GalNAc(b1-4)]GlcNAc
# In short: as §1
# [17] = target: Gal(a1-3)Gal(b1-3)[Fuc(a1-4)]GlcNAc(b1-2)Man(a1-3)[Gal(a1-3)Gal(b1-3)[Fuc(a1-4)]GlcNAc(b1-2)Man(a1-6)]Man(b1-4)GlcNAc(b1-4)GlcNAc
# In short: as §1
# [18] = target: Gal(a1-3)Gal(b1-4)GlcNAc
# In short: as §1
# [19] = target: Gal(a1-3)Gal(b1-4)GlcNAc(b1-6)GalNAc
# In short: as §1
# [20] = target: Gal(b1-3)GlcNAc(b1-3)Gal(b1-4)GlcNAc(b1-2)Man(a1-3)[Gal(b1-3)GlcNAc(b1-3)Gal(b1-4)GlcNAc(b1-2)Man(a1-6)]Man(b1-4)GlcNAc(b1-4)GlcNAc
# In short: as §1
# [21] = target: Gal(b1-3)[Fuc(a1-4)]GlcNAc(b1-3)Gal(b1-3)[Fuc(a1-4)]GlcNAc
# In short: as §1
# [22] = target: Gal(b1-3)[Fuc(a1-4)]GlcNAc(b1-3)Gal(b1-4)GlcNAc
# In short: as §1
# [23] = target: Gal(b1-4)Glc
# In short: as §1
# [24] = target: Gal(b1-4)GlcNAc(b1-3)Gal(b1-4)GlcNAc(b1-3)Gal(b1-4)GlcNAc
# In short: as §1
# [25] = target: Gal(b1-4)GlcNAc(b1-3)Gal(b1-4)GlcNAc(b1-3)Gal(b1-4)GlcNAc(b1-3)Gal(b1-4)GlcNAc(b1-3)Gal(b1-4)GlcNAc(b1-2)Man(a1-3)[Gal(b1-4)GlcNAc(b1-3)Gal(b1-4)GlcNAc(b1-3)Gal(b1-4)GlcNAc(b1-3)Gal(b1-4)GlcNAc(b1-3)Gal(b1-4)GlcNAc(b1-2)Man(a1-6)]Man(b1-4)GlcNAc(b1-4)[Fuc(a1-6)]GlcNAc
# In short: as §1
# [26] = target: Gal(b1-4)GlcNAc(b1-3)Gal(b1-4)GlcNAc(b1-3)GalNAc
# In short: as §1
# [27] = target: Gal(b1-4)GlcNAc(b1-3)Gal(b1-4)GlcNAc(b1-3)[Gal(b1-4)GlcNAc(b1-3)Gal(b1-4)GlcNAc(b1-6)]GalNAc
# In short: as §1
# [28] = target: Gal3S(b1-4)GlcNAc6S
# In short: as §1
binder,measurement,setting,value
KISKRILTGKK [NK11 (Sus scrofa)],glycan array binding signal (z-score),[1],-0.539
same,glycan array binding signal (z-score),[2],0.203
same,glycan array binding signal (z-score),[3],-0.767
same,glycan array binding signal (z-score),[4],-0.23
same,glycan array binding signal (z-score),[5],-0.614
same,glycan array binding signal (z-score),[6],0.052
same,glycan array binding signal (z-score),[7],-0.085
same,glycan array binding signal (z-score),[8],0.702
same,glycan array binding signal (z-score),[9],0.014
same,glycan array binding signal (z-score),[10],-0.032
same,glycan array binding signal (z-score),[11],0.052
same,glycan array binding signal (z-score),[12],0.421
same,glycan array binding signal (z-score),[13],-1.25
same,glycan array binding signal (z-score),[14],-0.608
same,glycan array binding signal (z-score),[15],-0.886
same,glycan array binding signal (z-score),[16],-0.401
same,glycan array binding signal (z-score),[17],-0.06
same,glycan array binding signal (z-score),[18],-0.302
same,glycan array binding signal (z-score),[19],-0.147
same,glycan array binding signal (z-score),[20],-0.818
same,glycan array binding signal (z-score),[21],-0.425
same,glycan array binding signal (z-score),[22],3.41
same,glycan array binding signal (z-score),[23],-0.144
same,glycan array binding signal (z-score),[24],-0.612
same,glycan array binding signal (z-score),[25],-0.483
same,glycan array binding signal (z-score),[26],2.91
same,glycan array binding signal (z-score),[27],3.55
same,glycan array binding signal (z-score),[28],3.4
